# Measured values from PubChem BioAssay (Tox21).
# Values without a mark were called inactive. Inconclusive results are not listed. Entries that show only a call come without a potency. Calls of active or inactive are those of the source. Unless noted, calls come from the whole dose curve; as a rule, active = well fitted curve in the direction sought with a large enough effect in the repeat runs; inconclusive = weak or mixed curves; inactive = no such curve, though single readings can be large; an effect the other way counts as inactive or inconclusive.
# Tests used:
# [1] = qHTS assay for small molecules that induce genotoxicity in human embryonic kidney cells expressing luciferase-tagged ATAD5 (AID 651632); note: nearly all actives have a fitted effect of over 15% in size
# In short: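 Luminescence read-out: after 16 hr compound exposure at 37C, ATAD5-luciferase HEK293T cells received Amplite, 30 min RT, then CCD imaging. A rise in signal marks genotoxic stress.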
# [2] = qHTS assay for small molecules that induce genotoxicity in human embryonic kidney cells expressing luciferase-tagged ATAD5 - cell viability (AID 651634; calls by dose curve; note: nearly all actives have a fitted effect of over 25% in size; note: potency is the fitted concentration of half-maximal effect)
# In short: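 HEK293T ATAD5-luc cells, 2,000/well; compound 15.5 hr, 37C/5% CO2; CellTiter-Fluor 30 min, 37C; fluorescence read.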
# [3] = qHTS assay for small molecule disruptors of the mitochondrial membrane potential - cell viability (AID 720634; calls by dose curve;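 note: human HepG2 liver cancer cells; series mostly up to about 83 µM; nearly all actives have a fitted effect of over 20% in size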)
# In short: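 Luminescence from CellTiter-Glo (ATP content) gave viability in HepG2 cells, read in the same wells as the MMP dye assay after 1 hr compound exposure at 37 C.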
# [4] = qHTS assay to test for compound auto fluorescence at 590 nm (red) in HepG2 cells (AID 720674)
# In short: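 Seeding: 2,000 HepG2 cells/well, MEM/10% FBS, overnight 37 C. Dosing: compound vs DMSO. Incubation: 1 hr, 37 C, 5% CO2. Read: fluorescence 540 ex/590 em, Rose Bengal sodium as red reference.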
# [5] = qHTS assay to test for compound auto fluorescence at 535 nm (green) in HepG2 cells (AID 720675)
# [6] = qHTS assay to test for compound auto fluorescence at 460 nm (blue) in HEK293 cells (AID 720678)
# In short: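 HEK293 cells (2,000 per well, medium with 10% dialyzed FBS) attached for 4-5 hr at 37C, then received compound and stood overnight at 37C, 5% CO2. Blue fluorescence was read at Ex/Em 405/460 nm and expressed relative to triamterene.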
# [7] = qHTS assay to test for compound auto fluorescence at 590 nm (red) in HEK293 cells (AID 720679)
# In short: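 HEK293 cells (2,000/well, medium with 10% dialyzed FBS) attached for 4-5 hr at 37C, received 23 nL compound and were incubated overnight at 37C, 5% CO2. Red fluorescence was then read at 540/590nm Ex/Em, referenced to Rose Bengal sodium.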
# [8] = qHTS assay to test for compound auto fluorescence at 535 nm (green) in HEK293 cells (AID 720680)
# [9] = qHTS assay to test for compound auto fluorescence at 460 nm (blue) in HEK293 cell free culture (AID 720681)
# In short: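 Compounds were added to cell-free DMEM with 10% FBS and fluorescence read directly. The blue channel used 405 nm excitation and 460 nm emission, with triamterene as the reference fluorophore.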
# [10] = qHTS assay to test for compound auto fluorescence at 535 nm (green) in HEK293 cell free culture (AID 720682)
# In short: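 Fluorescein serves as the green reference fluorophore; each compound's intrinsic emission at 535 nm (excitation 485 nm) is reported as an equivalent amount of that dye, measured in serum-containing DMEM without cells.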
# [11] = qHTS assay to test for compound auto fluorescence at 590 nm (red) in HEK293 cell free culture (AID 720683)
# In short: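 Cell-free wells of DMEM with 10% FBS received compound, and intrinsic fluorescence was read at excitation/emission 540/590 nm. Values expressed as equivalence to Rose Bengal sodium.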
# [12] = qHTS assay to test for compound auto fluorescence at 590 nm (red) in HepG2 cell free culture (AID 720684)
# In short: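 Auto fluorescence equivalency versus Rose Bengal sodium, red channel Ex/Em 540/590 nm; compounds in cell-free MEM/10% FBS; DMSO vehicle control.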
# [13] = qHTS assay to test for compound auto fluorescence at 535 nm (green) in HepG2 cell free culture (AID 720686)
# [14] = qHTS assay to test for compound auto fluorescence at 460 nm (blue) in HepG2 cells (AID 720687)
# In short: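 HepG2 cells in MEM with 10% FBS, attached overnight at 37 C, were exposed to compound or DMSO for 1 hr at 37 C, 5% CO2. Blue fluorescence was read at 405/460 nm, with triamterene as reference fluorophore.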
# [15] = molecular target: Glucocorticoid receptor (Homo sapiens) (UniProt P04150); experiment: qHTS assay to identify small molecule agonists of the glucocorticoid receptor (GR) signaling pathway (AID 720691; active = well fitted activation curve with a large enough effect in the signal ratio in the repeat runs, not every such curve was filed as active; the % refers to the signal ratio)
# Glucocorticoid receptor (Homo sapiens), sequence (P04150 whole entry, looked up): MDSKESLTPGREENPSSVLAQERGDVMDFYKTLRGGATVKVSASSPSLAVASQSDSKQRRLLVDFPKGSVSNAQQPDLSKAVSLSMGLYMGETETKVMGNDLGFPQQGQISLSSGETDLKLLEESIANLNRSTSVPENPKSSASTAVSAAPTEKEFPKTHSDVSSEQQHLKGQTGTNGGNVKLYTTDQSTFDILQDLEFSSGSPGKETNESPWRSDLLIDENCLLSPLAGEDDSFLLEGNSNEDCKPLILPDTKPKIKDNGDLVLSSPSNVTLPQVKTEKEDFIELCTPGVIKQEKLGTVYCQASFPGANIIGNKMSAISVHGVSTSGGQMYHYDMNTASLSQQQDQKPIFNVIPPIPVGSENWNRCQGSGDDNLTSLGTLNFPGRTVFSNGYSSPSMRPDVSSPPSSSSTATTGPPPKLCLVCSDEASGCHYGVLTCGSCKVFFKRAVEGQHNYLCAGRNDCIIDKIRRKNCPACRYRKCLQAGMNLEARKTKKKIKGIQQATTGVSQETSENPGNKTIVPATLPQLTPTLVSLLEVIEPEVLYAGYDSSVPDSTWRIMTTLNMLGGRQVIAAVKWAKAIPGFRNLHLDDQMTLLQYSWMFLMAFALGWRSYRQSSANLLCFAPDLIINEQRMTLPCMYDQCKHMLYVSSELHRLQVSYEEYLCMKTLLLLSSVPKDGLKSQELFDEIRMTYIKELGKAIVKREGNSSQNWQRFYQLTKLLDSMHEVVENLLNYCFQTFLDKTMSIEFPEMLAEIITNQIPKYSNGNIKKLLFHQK
# In short: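 HeLa GR-bla reporter line; cells pre-incubated 4 h, compound in DMSO 18 h at 37 C; LiveBLAzer B/G FRET substrate 2 h RT; fluorescence intensity read-out.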
# [16] = qHTS assay for small molecule agonists of the p53 signaling pathway - cell viability (AID 651633; calls by dose curve; note: nearly all actives have a fitted effect of over 30% in size; note: potency is the fitted concentration of half-maximal effect)
# In short: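 p53RE-bla cells were treated with compound for 16 hours at 37 C. Cytotoxicity was then measured as CellTiter-Glo luminescence after 30 min at room temperature.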
# [17] = qHTS assay for small molecule disruptors of the mitochondrial membrane potential (AID 720635); note: potency is the fitted concentration of half-maximal effect
# In short: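 HepG2 cells exposed to compound 1 hr at 37C, then Mito-MPS dye 30 min. Ratio read of aggregate (540/590 nm) versus monomer (490/535 nm) fluorescence.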
# [18] = molecular target: Glucocorticoid receptor (Homo sapiens) (UniProt P04150); experiment: qHTS assay to identify small molecule antagonists of the glucocorticoid receptor (GR) signaling pathway (AID 720692; active = well fitted inhibition curve with a large enough effect in the signal ratio in the repeat runs, not every such curve was filed as active; the % refers to the signal ratio)
# In short: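 Read-out: beta-lactamase FRET substrate fluorescence, 2 h at room temperature, in HeLa cells stably carrying a GRE-driven bla reporter. Compounds were co-incubated with 5 nM dexamethasone agonist (final) for 18 h at 37 C.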
# [19] = qHTS assay to test for compound auto fluorescence at 460 nm (blue) in HepG2 cell free culture (AID 720685)
# In short: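 Cell-free plates of MEM plus 10% FBS received 23 nL compound or DMSO vehicle; blue-channel (405/460 nm) intensity scored against triamterene as reference fluorophore.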
Structure (SMILES),Potency [1],Potency [2],outcome [3],outcome [4],outcome [5],Potency [6],outcome [7],outcome [8],Potency [9],outcome [10],outcome [11],outcome [12],outcome [13],Potency [14],Potency [15],Potency [16],Potency [17],Potency [18],Potency [19]
CN1CCCN(C(c2ccccc2)c2ccc(Cl)cc2)CC1 (stereo unspecified),inactive,inactive,inactive,inactive,inactive,inactive,inactive,inactive,inactive,inactive,inactive,inactive,inactive,inactive,inactive,–,–,–,–
CCCCOC(=O)CCCCC(=O)OCCCC,–,inactive,inactive,inactive,inactive,inactive,inactive,inactive,inactive,inactive,inactive,inactive,inactive,inactive,inactive,inactive,inactive,inactive,–
CC1CCC(C(C)CS)CC1S (stereo unspecified),–,–,–,inactive,inactive,inactive,inactive,inactive,inactive,–,inactive,inactive,inactive,–,inactive,54.5 µM (active),–,–,inactive
O=C(/C=C/c1ccc([N+](=O)[O-])cc1)c1ccccc1,–,inactive,inactive,inactive,inactive,inactive,inactive,inactive,inactive,inactive,inactive,inactive,inactive,inactive,inactive,68.7 µM (active),30.7 µM (active),–,inactive
O=C1OC(=O)c2c(Br)c(Br)c(Br)c(Br)c21,–,inactive,inactive,inactive,inactive,inactive,inactive,inactive,inactive,inactive,inactive,inactive,inactive,–,inactive,inactive,–,inactive,inactive
C/C(C=O)=C\c1ccccc1,–,inactive,inactive,inactive,inactive,inactive,inactive,inactive,inactive,inactive,inactive,inactive,inactive,–,–,inactive,inactive,–,inactive
CCN(CC)C(=O)/C(C#N)=C/c1cc(O)c(O)c([N+](=O)[O-])c1,–,26.6 µM (active),–,inactive,inactive,inactive,inactive,inactive,inactive,inactive,–,inactive,inactive,inactive,–,inactive,–,–,inactive
CN1C(CSCC(F)(F)F)Nc2cc(Cl)c(S(N)(=O)=O)cc2S1(=O)=O (stereo unspecified),inactive,inactive,inactive,inactive,inactive,inactive,inactive,inactive,inactive,–,inactive,inactive,inactive,–,inactive,–,inactive,inactive,inactive
